Compound activity (PubChem)
Pf apPOL inh – Pf-apPOL DNA polymerase inhibition. hit rate 0.25% among 210,000. Recombinant Pf-apPOL, molecular beacon fluorescence, 1.5 h. inhibition, % at 10 µM. AID 1794808
mHTT CaM bind – disrupts binding of mutant huntingtin to calmodulin. hit rate 3.6% among 190,000. AlphaScreen His-mHTT/GST-CaM binding, luminescence. inhibition, % at 15 µM. P42858. AID 1671202;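 note: 0% = both proteins with DMSO and 100% = one protein alone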
Target sequence (P42858 whole entry, looked up, stated change not applied): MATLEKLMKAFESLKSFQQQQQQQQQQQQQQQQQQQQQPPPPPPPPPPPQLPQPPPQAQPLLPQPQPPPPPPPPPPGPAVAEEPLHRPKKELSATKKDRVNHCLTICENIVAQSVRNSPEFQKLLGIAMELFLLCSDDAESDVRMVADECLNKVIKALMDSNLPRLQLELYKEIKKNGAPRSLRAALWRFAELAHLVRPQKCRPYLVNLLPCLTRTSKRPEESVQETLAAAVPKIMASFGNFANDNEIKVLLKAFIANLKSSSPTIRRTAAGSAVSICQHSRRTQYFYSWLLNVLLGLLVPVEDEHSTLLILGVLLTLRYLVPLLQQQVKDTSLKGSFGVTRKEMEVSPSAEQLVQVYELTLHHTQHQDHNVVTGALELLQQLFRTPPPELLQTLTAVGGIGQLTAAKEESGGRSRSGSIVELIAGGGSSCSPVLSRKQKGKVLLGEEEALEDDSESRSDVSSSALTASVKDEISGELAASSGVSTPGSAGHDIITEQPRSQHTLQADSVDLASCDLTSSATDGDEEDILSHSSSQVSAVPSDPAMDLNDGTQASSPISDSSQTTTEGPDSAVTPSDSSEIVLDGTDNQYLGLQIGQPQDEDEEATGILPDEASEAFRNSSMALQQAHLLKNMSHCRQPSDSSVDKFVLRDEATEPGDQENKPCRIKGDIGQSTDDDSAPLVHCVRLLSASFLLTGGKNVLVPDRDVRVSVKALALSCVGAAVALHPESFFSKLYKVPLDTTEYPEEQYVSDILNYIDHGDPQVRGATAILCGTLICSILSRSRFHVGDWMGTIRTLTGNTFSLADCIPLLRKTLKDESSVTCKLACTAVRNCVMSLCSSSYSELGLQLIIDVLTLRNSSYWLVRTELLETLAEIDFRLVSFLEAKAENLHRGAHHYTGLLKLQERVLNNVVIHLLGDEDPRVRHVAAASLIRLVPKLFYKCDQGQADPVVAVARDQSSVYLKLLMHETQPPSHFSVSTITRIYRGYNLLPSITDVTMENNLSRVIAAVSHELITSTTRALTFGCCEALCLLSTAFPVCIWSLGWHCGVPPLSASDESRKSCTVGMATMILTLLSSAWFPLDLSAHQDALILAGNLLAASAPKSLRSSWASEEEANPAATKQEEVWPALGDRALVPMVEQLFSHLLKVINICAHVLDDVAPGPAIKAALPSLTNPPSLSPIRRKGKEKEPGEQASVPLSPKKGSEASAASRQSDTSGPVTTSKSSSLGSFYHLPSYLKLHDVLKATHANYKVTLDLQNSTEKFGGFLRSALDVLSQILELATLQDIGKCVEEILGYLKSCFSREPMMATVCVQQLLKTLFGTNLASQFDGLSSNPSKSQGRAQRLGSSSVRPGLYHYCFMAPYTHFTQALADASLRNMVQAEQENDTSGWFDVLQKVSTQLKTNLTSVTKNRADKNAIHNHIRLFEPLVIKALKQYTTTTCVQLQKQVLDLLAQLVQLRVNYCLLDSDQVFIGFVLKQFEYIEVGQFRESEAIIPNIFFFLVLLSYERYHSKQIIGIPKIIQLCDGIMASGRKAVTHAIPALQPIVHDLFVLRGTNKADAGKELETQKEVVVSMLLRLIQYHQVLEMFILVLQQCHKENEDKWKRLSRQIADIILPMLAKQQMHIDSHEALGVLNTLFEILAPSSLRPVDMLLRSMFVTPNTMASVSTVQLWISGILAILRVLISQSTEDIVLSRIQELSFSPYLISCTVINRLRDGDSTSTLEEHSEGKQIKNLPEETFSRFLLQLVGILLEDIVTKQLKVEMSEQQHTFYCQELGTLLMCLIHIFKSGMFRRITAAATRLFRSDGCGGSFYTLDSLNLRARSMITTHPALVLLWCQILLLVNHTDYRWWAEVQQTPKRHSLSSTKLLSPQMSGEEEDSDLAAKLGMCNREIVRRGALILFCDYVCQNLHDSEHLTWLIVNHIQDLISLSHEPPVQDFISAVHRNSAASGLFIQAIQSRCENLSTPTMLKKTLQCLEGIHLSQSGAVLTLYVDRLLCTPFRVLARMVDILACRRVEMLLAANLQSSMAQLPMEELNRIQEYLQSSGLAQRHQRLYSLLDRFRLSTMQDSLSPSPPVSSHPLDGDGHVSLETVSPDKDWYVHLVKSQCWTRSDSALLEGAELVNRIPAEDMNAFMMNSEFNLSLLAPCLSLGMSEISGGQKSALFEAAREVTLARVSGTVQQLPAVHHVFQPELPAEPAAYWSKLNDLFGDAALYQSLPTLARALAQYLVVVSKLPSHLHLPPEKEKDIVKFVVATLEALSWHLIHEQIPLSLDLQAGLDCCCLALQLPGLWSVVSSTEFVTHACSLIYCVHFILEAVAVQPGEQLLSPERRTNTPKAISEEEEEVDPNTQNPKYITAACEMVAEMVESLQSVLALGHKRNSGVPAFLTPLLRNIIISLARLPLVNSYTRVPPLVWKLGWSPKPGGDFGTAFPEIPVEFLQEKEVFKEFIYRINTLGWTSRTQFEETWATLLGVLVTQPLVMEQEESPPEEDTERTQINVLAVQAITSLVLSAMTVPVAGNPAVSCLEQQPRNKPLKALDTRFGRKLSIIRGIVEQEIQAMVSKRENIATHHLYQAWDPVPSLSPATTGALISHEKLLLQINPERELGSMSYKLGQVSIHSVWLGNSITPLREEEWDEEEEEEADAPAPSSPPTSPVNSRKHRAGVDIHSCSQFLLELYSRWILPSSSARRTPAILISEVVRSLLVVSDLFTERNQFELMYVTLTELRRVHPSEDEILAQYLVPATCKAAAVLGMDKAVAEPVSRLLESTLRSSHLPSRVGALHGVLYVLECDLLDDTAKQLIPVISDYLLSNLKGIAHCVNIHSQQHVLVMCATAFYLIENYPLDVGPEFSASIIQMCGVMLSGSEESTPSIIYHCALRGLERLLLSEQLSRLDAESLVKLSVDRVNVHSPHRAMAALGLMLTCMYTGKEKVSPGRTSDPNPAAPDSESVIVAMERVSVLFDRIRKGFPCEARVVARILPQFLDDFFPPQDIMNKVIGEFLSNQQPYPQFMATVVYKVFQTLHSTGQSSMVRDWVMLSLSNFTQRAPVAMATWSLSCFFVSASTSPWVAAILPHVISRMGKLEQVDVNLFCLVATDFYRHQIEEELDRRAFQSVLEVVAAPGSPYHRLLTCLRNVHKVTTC
Numbers without * were called inactive. The sample as a whole holds a higher share of hits than the screen did. Cut-off read from the data, not from the text of the source: active = inhibition above about 50%; inactive = the rest.

`COc1cc(OC)cc(C2=NC3(CCCC3)N(C(=O)c3ccc(OC)c(OC)c3)C2=S)c1` gave Pf apPOL inh -3.7 and mHTT CaM bind 85.1*.
CC1=C(C(=O)Nc2cccc(C(F)(F)F)c2)C(c2ccccc2)C2=C(CC(C)(C)CC2=O)N1 (stereo unspecified) was read as Pf apPOL inh 0.8 and mHTT CaM bind 92.0*.
COc1ccccc1NC(=O)C1=C(C)Nc2nc(-c3ccncc3)nn2C1c1cccs1 (stereo unspecified) was read as Pf apPOL inh -1.8 and mHTT CaM bind -4.2.
Screening O=C1NN(c2ccccc2)C(=O)/C1=C/c1ccc(-c2ccccc2F)o1 returned Pf apPOL inh -7.8 and mHTT CaM bind 10.0.
For CC(C)CCNC(=O)N1CCn2cccc2C1C(C)C (stereo unspecified) the results were Pf apPOL inh -1.5 and mHTT CaM bind 10.8.
`Cc1ccc2cccc(I)c2n1` gave Pf apPOL inh -4.9.
Screening Cc1cccc(CNC(=O)c2nn(C)c3c2CN(C(=O)c2ccco2)CC3)c1 returned Pf apPOL inh 1.8 and mHTT CaM bind 71.7*.
Screening OC(CSCc1cccc(C(F)(F)F)c1)C(O)CSCc1cccc(C(F)(F)F)c1 (stereo unspecified) returned mHTT CaM bind 100.1*.
COc1ccc(-c2nnc(C)c(NC3CCCC3)n2)cc1 was read as Pf apPOL inh -11.9 and mHTT CaM bind 52.3*.
`O=C(Nc1ccc(F)cc1)N1CCc2nc(-c3ccc(Cl)cc3)ncc2C1` gave Pf apPOL inh -2.7 and mHTT CaM bind -5.7.
`Clc1cccc(-c2cc3ccccn3c2)c1` gave Pf apPOL inh 4.7 and mHTT CaM bind 63.1*.
COCC(=O)NCCc1ccc(OC)c(OC)c1 was read as Pf apPOL inh 98.3* and mHTT CaM bind 3.4.
Cc1ccc(SCC(=O)Nc2ccc(F)cc2)cc1 was read as Pf apPOL inh -6.0.
`COc1ccc2oc(C(=O)c3ccc(F)cc3)c(N)c2c1` gave Pf apPOL inh -2.3 and mHTT CaM bind -10.0.
For CCOc1ccc(NS(=O)(=O)c2ccc3[nH]c4c(c3c2)CCCCC4)cc1 the results were Pf apPOL inh -6.3 and mHTT CaM bind 94.4*.
For O=C(CN1C(=O)/C(=C/c2ccc(C(F)(F)F)cc2)Sc2ccccc21)NCc1ccccn1 the results were Pf apPOL inh -7.8 and mHTT CaM bind 32.0.
Screening CC(C)(C)Nc1nc(Cl)nc(Nc2cccc([N+](=O)[O-])c2)n1 returned Pf apPOL inh 29.9 and mHTT CaM bind 40.0.
O=C(NC(Nc1ccc([N+](=O)[O-])cc1)C(Cl)(Cl)Cl)c1ccc([N+](=O)[O-])cc1 (stereo unspecified) was read as Pf apPOL inh -1.2 and mHTT CaM bind 79.0*.
Screening O=C1CC(c2ccc3c(c2)OCO3)CC2=C1C(c1ccc(C(F)(F)F)cc1)Nc1ccccc1N2 (stereo unspecified) returned Pf apPOL inh 2.0 and mHTT CaM bind 62.0*.
For O=C1OC(c2ccccc2F)=N/C1=C/c1ccc(Cl)cc1Cl the results were Pf apPOL inh 6.5 and mHTT CaM bind -4.0.
For CCC(=O)N(c1ccccc1)C1CC(C)Nc2ccccc21 (stereo unspecified) the results were Pf apPOL inh -0.2 and mHTT CaM bind 16.4.
For O=C(On1c(-c2ccccc2)nc2ccccc2c1=O)c1ccco1 the results were Pf apPOL inh -9.6 and mHTT CaM bind 100.1*.
For COc1ccc(-n2nc3c(c2NC(=O)c2ccc(C(C)(C)C)cc2)CS(=O)(=O)C3)cc1 the results were Pf apPOL inh -5.0 and mHTT CaM bind 16.0.
Screening COc1cc(/C=C2\NC(=O)N(Cc3ccccc3F)C2=O)cc(OC)c1OC returned Pf apPOL inh -4.6 and mHTT CaM bind -4.0.
Screening O=C(ON1C(=O)C2C3C=CC(O3)C2C1=O)c1cccnc1Oc1ccccc1 (stereo unspecified) returned Pf apPOL inh 77.2*.
Screening O=c1cc(CO)oc(C(Nc2ccccn2)c2cccc([N+](=O)[O-])c2)c1O (stereo unspecified) returned Pf apPOL inh 9.8 and mHTT CaM bind 14.0.
Screening O=C(NCc1ccco1)C1CCNCC1 returned Pf apPOL inh 2.3 and mHTT CaM bind 9.9.
Clc1ccccc1-c1nnc(-c2ccccc2Br)o1 was read as Pf apPOL inh 6.2 and mHTT CaM bind -41.1.
Screening COc1ccc(S(=O)(=O)n2cc([N+](=O)[O-])cn2)cc1OC returned Pf apPOL inh -7.9 and mHTT CaM bind 100.0*.
O=C(Nc1ccc2oc(-c3ccccc3Br)nc2c1)c1ccc2c(c1)OCCO2 was read as Pf apPOL inh 5.9 and mHTT CaM bind 1.0.
`O=[N+]([O-])c1cc(Cl)ccc1NCCNS(=O)(=O)c1ccccc1` gave Pf apPOL inh -0.6 and mHTT CaM bind 41.0.
`O=C(C1CCCN(c2nccc3sccc23)C1)N1CCN(c2ccc(F)cc2)CC1` (stereo unspecified) gave Pf apPOL inh -17.2 and mHTT CaM bind 94.6*.
For CCN(CC)C(=O)CN1C(=O)C(=O)c2ccccc21 the results were Pf apPOL inh 4.3 and mHTT CaM bind 0.3.
`COc1ccc(/C=C2\C(C)=C(C#N)c3nc(N)c(C#N)c(C)c32)cc1OC` gave Pf apPOL inh -6.8 and mHTT CaM bind 29.0.
`Cc1ccc(-c2nnc3s/c(=C\c4ccc(Cl)cc4)c(=O)n23)cc1` gave Pf apPOL inh -1.9 and mHTT CaM bind 2.0.
`COCCn1cc2c3c(cccc31)CN(C(=O)c1ccccc1)CC2` gave Pf apPOL inh -2.5 and mHTT CaM bind 39.9.
For Cc1ccc(C2=NN(C(=O)CN3CCOCC3)C(c3ccccc3F)C2)c(C)c1 (stereo unspecified) the results were Pf apPOL inh 0.5 and mHTT CaM bind 24.4.
COCCn1cc2c3c(cccc31)CN(C(=O)Cc1ccccc1C)CC2 was read as Pf apPOL inh -2.3 and mHTT CaM bind 62.9*.
For O=C(O)c1ccc(-c2nnc(-c3ccccc3Cl)o2)cc1 the results were Pf apPOL inh 9.8 and mHTT CaM bind -1.2.
For Cc1ccc2nc(-c3ccc(NC(=O)c4c(-c5ccccc5)noc4C)cc3)sc2c1 the results were Pf apPOL inh -0.9.
COc1cccc(NC(=O)NCCC2CCN(S(=O)(=O)c3ccc(C)cc3)CC2)c1 was read as Pf apPOL inh 9.1 and mHTT CaM bind 38.0.
For NC(=O)C1(N2CCCCC2)CCN(c2nc(-c3ccccc3F)nc3ccccc23)CC1 the results were Pf apPOL inh 3.6 and mHTT CaM bind 21.0.
CCN(CC)c1ccc(CNc2ccc3c(c2)ncn3CC)cc1 was read as Pf apPOL inh -1.9 and mHTT CaM bind 94.0*.
Screening COc1ccc(-n2nc3c(c2NC(=O)c2ccccc2)CSC3)cc1 returned Pf apPOL inh -1.4 and mHTT CaM bind 31.0.
For COc1cccc2c1OC1(CCCCC1)N1N=C(c3cccs3)CC21 (stereo unspecified) the results were Pf apPOL inh -23.9 and mHTT CaM bind 43.0.
`O=C(NC1CCCC1)C1CCC(CNS(=O)(=O)c2ccc(Br)s2)CC1` (stereo unspecified) gave Pf apPOL inh -0.7 and mHTT CaM bind 1.0.
For O=C1/C(=C/c2ccc([N+](=O)[O-])cc2)C=C(c2ccccc2)N1c1ccc(F)cc1 the results were Pf apPOL inh 0.1 and mHTT CaM bind 18.0.
For O=c1c(C=NCCCO)c(CSc2ccc(Cl)cc2)[nH]n1-c1nc2ccccc2s1 the results were Pf apPOL inh 6.5 and mHTT CaM bind 56.0*.
